Drawing on PubChem BioAssay (NCI), this text covers growth for 40 compounds.

This is part of a sample that, as a whole, favours compounds with a hit. Of some 83,000 tested, about 20% had one in any assay.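 Note: values are percent growth. 100 is the growth of untreated cells, values between 100 and 0 indicate rising inhibition; between -100 and 0 indicates cell death.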 Unmarked numbers belong to inactive results. Activity calls are given as the source filed them.

In this experiment the test system is SK-MEL-2 melanoma. The experiment is described as follows: NCI-60 one-dose screen, 48 h (100 = growth as untreated, 0 = no growth, -100 = all killed). As to conditions: 10 µM unless noted. The procedure: Growth inhibition of the SK-MEL-2 human tumor cell line is measured as a screen for anti-cancer activity. Cells are grown in 96 well plates and exposed to the test compound for 48 hours. Compounds are tested at a single concentration, which is 10^-5 M for most compounds. The reported endpoint is percent growth (GI% or GIPRCNT), where numbers from 0 - 100% represent growth inhibition, and numbers from -100% - 0 represent cell death. For example, a value of 40 represents 60% growth inhibition. A value of 0 means no net growth occurred over the course of the experiment. A value of -40 indicates 40% of cells at the beginning of the experiment died by the end of the experiment. A value of -100 means all cells are dead at the end of the experiment.
NCI-60 Human Tumor Cell Lines Screen was performed using the standard one-dose NCI protocol, which is described in more detail at https://dtp.cancer.gov/discovery_development/nci-60/default.htm.
Compounds with GIPRCNT values below 10 were considered active. Activity score was based on GIPRCNT using the following formula: […]
Score is 0 for GIPRCNT values of 100 or above, 50 for GIPRCNT values of 0, and 100 for GIPRCNT values of -100.
As to `Cn1c2c(cc(S(=O)(=O)c3ccccc3)c1=O)CCc1c-2cnn1-c1ccccc1Cl`, the growth was 105%.
Turning to `C[C@@H](Oc1cc(-c2cnn(C3CC4(CCCNC4)C3)c2)cnc1N)c1c(Cl)ccc(F)c1Cl` (stereo not given in full), the growth is -47.8% (active).
`O=C(NC1CC1)c1cc2n(n1)CC(c1ccccc1)N2` (stereo not given): the growth was 99.9%.
For `COc1cc(C(=O)/C=C/c2c(-c3cccs3)nc3sccn23)cc(OC)c1OC`, the growth is -3.21% (active).
As for `C=CC[P+](c1ccccc1)(c1ccccc1)c1ccccc1`, the growth is 24.6%.
To `COC(=O)[C@@]12CC[C@@H](C)[C@]3(C[C@@H](c4ccoc4)OC3=O)[C@H]1CC[C@@H]1O[C@@]12C` belongs 96.9%; to `COc1cc(C(F)(F)F)ccc1-c1cc(-c2ccc(F)cc2)n[nH]1`, 118%.
To `Cc1cc(=O)c2c(C)ccc(C)c2[nH]1` belongs 104%; to `O=C1c2ccccc2C(=O)c2c(Nc3ccc(CCO)cc3)ccc(O)c21`, 103%; to `COc1ccc(/C=C(\C#N)c2cc3ccccc3n2C)cc1`, 67%.
As to `O=C(NCc1ccco1)C1CCN(S(=O)(=O)c2ccc(Cl)cc2)CC1`, the growth is 82.6%.
As to `Cc1ccc(N(CSc2ccc(Cl)cc2)CSc2ccc(Cl)cc2)cc1`, the growth was 86.2%.
As for `Cn1c2ccc(Cl)cc2c2nn(C(=O)c3ccccc3)c(=O)nc21`, the growth is 100%.
For the compound `O=C1OCC2=C1C(c1ccc3c(c1)OCO3)CC(=O)N2c1cccc(Cl)c1` (stereo not given), the growth was 103%.
For the compound `CCCCCCCCCCCCSC1=CC(=O)C=CC1=O`, the growth was 90.1%.
As for `COC(=O)[C@H]1CCCN1C(=O)[C@H]1CCCN1C(=O)[C@@H](Cc1c[nH]c2ccccc12)NC(=S)Nc1cc(C(F)(F)F)cc(C(F)(F)F)c1`, the growth was 93.2%.
On to `Brc1ccccc1Nc1ccc2nnc(-c3ccncc3)n2n1`, for which the growth is 98%.
For the compound `O=C(N/N=C/c1ccc(OC(F)F)c(OC2CCCC2)c1)c1cnn2c1NC(c1ccccc1)C2` (stereo not given), the growth is 90.7%.
Consider `C=CC(=O)N1CC2(CC(n3nc(-c4ccc(Oc5ccccc5)cc4)c4c(N)ncnc43)C2)C1`, for which the growth is 28.6%.
Turning to `O=c1c2c(=NCCN3CCCC3)cc3c(=O)n(CCCN4CCOCC4)c(=O)c4c(-c5ccc(CN6CCCC6)cc5)cc(c(O)n1CCCN1CCOCC1)c2c4-3`, the growth is -40.8% (active).
To `O=C1CC2c3cc(-c4cc5ccccc5o4)ccc3CCN2C(=O)N1c1ccccc1` (stereo not given) belongs 83%; to `COc1cc(NC(=O)COc2ccccc2)c(C(N)=O)cc1OC`, 9.86% (active); to `COc1cc2oc(-c3ccc(O)cc3)cc(=O)c2c(O)c1I`, 103%.
Turning to `COc1cc(/C=N/NC(=O)c2cnn3c2NC(c2ccccc2)C3)ccc1OC1CCCC1` (stereo not given), the growth is 18.6%.
On to `O=C1c2ccccc2-c2nnc(-c3ccc(Br)cc3)cc21`, for which the growth is -0.262% (active).
As for `O=S(=O)(/N=C1C=C/C(=N\S(=O)(=O)c2ccccc2)c2ccccc2\1)c1ccccc1`, the growth is 114%.
In the case of `Cc1c(C(=O)Nc2nc(-c3ccccc3)cs2)nnn1-c1ccccc1Br`, the growth was 40.1% [50 µM].
In the case of `O=C1/C(=C/c2ccc(F)cc2)CN(Cc2cn(CCNc3ccnc4cc(Cl)ccc34)nn2)C/C1=C\c1ccc(F)cc1`, the growth is -63.7% (active).
For the compound `c1ccc2cc(-c3n(Cc4ccc5ccccc5n4)c4ccccc4[n+]3Cc3ccc4ccccc4n3)ccc2c1`, the growth is -42.9% (active).
As for `CCCCCCCC/C=C\CCCCCCCCOc1cccc(CC(=O)NCC[N+](C)(C)C)c1`, the growth is 106%.
On to `CC(C)(C)CC(C)(C)N(CSc1ccc(Cl)cc1)CSc1ccc(Cl)cc1`, for which the growth is 74.4%.
Turning to `COc1ccc(/C=C(\C#N)c2ccc(OC)cc2)cc1`, the growth was 54.4%.
In the case of `O=c1onc(-c2ccccc2)c2ccccc12`, the growth was 118%.
Consider `CCN1CCN(c2ccc(Nc3ncc4ccc5ncn(C(C)C)c5c4n3)nc2)CC1`, for which the growth was -56.7% (active).
As for `COc1ccc(OC)c(C2C(C#N)=C(N)Oc3cc(O)ccc32)c1` (stereo not given), the growth was 96.5%.
As for `Cc1ccc(C(=O)Nc2ccccc2N)cc1`, the figure is 57.5%; as for `CCC(C)[C@H]1O[C@]2(CC[C@@H]1C)C[C@@H]1C[C@@H](C/C=C(\C)[C@@H](OC3C[C@H](OC)C(O[C@H]4C[C@H](OC)[C@@H](O)[C@H](C)O4)[C@H](C)O3)[C@@H](C)/C=C/C=C3\CO[C@@H]4[C@H](O)C(C)=C[C@@H](C(=O)O1)[C@]34O)O2` (stereo not given in full), -9.26% (active); as for `COc1cccc(C2CC(=O)Nc3cc4c(cc32)OCO4)c1OC` (stereo not given), 88.3%.
To `CCCCCCCCCCCCCCCC[N+]1(C)CCOCC1` belongs 57.7%.
In the case of `CCCCC1COc2cccc3c(SCC(=O)N(C)c4cccc5ccccc45)cc[n+]1c23` (stereo not given), the growth is 102%.
